# Records with an inconclusive call do not appear. Unmarked numbers belong to inactive results. Active and inactive are the calls of the source. The call rests on the fitted dose curve; in most records, active means well fitted cell-killing curve with a large enough effect; inconclusive means small, poorly fitted or top-dose-only effect; inactive means no such curve, though single readings can be large or run the other way.
# Assay: qHTS of pediatric cancer cell lines to identify multiple opportunities for drug repurposing: Primary screen for Rh30 cells (AID 1347107); further: nearly all actives have a fitted effect of over 75% in size
# Conditions: Rh30 rhabdomyosarcoma viability, CellTiter-Glo luminescence, 48 h; series mostly up to 46 µM; activity change, negative = cytotoxic: at the top concentration
# Summary of the method: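 Cells (500-1,000/well) in growth media were settled 5 h at 37 degrees C, then given compounds for 48 h. Viability was read as CellTiter-Glo luminescence. Primary runs used MIPE at 11 points (0.78 nM-46 µM) and NPC at 8 points (0.59 nM-46 µM); follow-ups used 11 points.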
# On the % scale 0 is the no-effect control and ±100 the full control effect; potency means the concentration at half of the fitted maximal effect.
Compound,"activity change, negative = cytotoxic [%]",Potency
COc1cc(C(C)C)c2c(c1)S(=O)(=O)N(COc1cc(=O)n3cccc(OCCN4CCCCC4)c3n1)C2=O,-4.46,–
CC(C)c1noc(N2CCC(COc3ccc(-c4ccc(S(C)(=O)=O)cc4)nc3)CC2)n1,-6.48,–
C[C@]12CC[C@H](O)CC1=CCC1C2CC[C@]2(C)C(n3cnc4ccccc43)=CCC12 (some centres undefined),8.85,–
O=C(O)CO.[NH2-].[NH2-].[Pt+2],28,–
COC(=O)C1=C(C)NC(C)=C(C(=O)OCCN2CCN(C(c3ccccc3)c3ccccc3)CC2)C1c1cccc([N+](=O)[O-])c1 (centres undefined),9.44,–
Clc1cccc(-n2nnnc2NCc2ccccc2Oc2ccccn2)c1Cl,0.84,–
COc1cc2c(Oc3ccc4[nH]c(C)cc4c3F)ncnc2cc1OCCCN1CCCC1,–,23.5 µM (active)
COc1cc2c(Nc3ccc(NC(=O)c4ccccc4)cc3)ncnc2cc1OCCCN1CCOCC1,4.99,–
O=C(c1cncc(Br)c1)N1CCC(N2CCCC2)CC1,13,–
CCN(CC)CCNC(=O)c1ccc2nc(-c3ccccc3)c(-c3ccc(CN4CCC(n5c(=O)[nH]c6ccccc65)CC4)cc3)nc2c1,–,18.7 µM (active)
Cc1cc(Nc2cc(N3CCN(C)CC3)nc(C=Cc3ccccc3)n2)n[nH]1,–,34 µM (active)
CCCCCN(CCC12CC3CC(CC(C3)C1)C2)C(=O)NCCCc1ccncc1,1.01,–
Cn1c2cc(S(C)=O)sc2c2cnn(Cc3cccc(N)c3)c(=O)c21 (centres undefined),5.18,–
CCCCN1CCC(CNC(=O)c2c3n(c4ccccc24)CCCO3)CC1,-29.6,–
